What was measured:
Assay in all cases: DAPPL (digital affinity profiling via proximity ligation, sequencing); 10 mM Tris-HCl pH 7.5, 50 mM NaCl, 1 mM DTT, 4% glycerol, room temperature, 30 min; GST-TFs on glutathione beads, 16-mer random dsDNA library, 0.1% formaldehyde crosslink after washing; high values mean tight binding
FEV = biological target: T1, FEV (Homo sapiens, UniProt Q99581 1-238); settings: protein: recombinant; tags: N-terminal GST; dsDNA, one strand shown
T1 sequence: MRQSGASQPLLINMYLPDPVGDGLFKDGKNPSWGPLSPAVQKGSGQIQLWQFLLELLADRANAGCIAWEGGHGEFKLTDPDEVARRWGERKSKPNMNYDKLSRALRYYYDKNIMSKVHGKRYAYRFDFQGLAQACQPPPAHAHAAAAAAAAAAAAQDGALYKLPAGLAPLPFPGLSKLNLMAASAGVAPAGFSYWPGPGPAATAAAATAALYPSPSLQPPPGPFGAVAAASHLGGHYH
Summary of the method: (§1)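 Pools were built from human transcription factors expressed in yeast as GST fusions, captured on glutathione beads and DNA-barcoded, along with a tag-only sample. Incubation with 200 nmole of a 16-mer random double-stranded DNA library lasted 30 min at room temperature in Tris/NaCl/DTT/glycerol buffer, and was followed by washing, 0.1% formaldehyde crosslinking, proximity ligation, PCR amplification and Illumina NextSeq500 sequencing. Binding signal is the quotient of each hexamer's read frequency for a factor and its frequency for the tag-only sample.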

ETV5 = ETV5 (Homo sapiens, UniProt P41161 1-510); settings: protein: recombinant; tags: N-terminal GST; dsDNA, one strand shown
Summary of the method: as §1

HSF1 = HSF1 (Homo sapiens, UniProt Q00613 1-529); settings: protein: recombinant; tags: N-terminal GST; chain copies: 3; dsDNA, one strand shown
Summary of the method: as §1

SPIC = biological target: T2, SPIC (Homo sapiens, UniProt Q8N5J4 1-248); settings: protein: recombinant; tags: N-terminal GST; dsDNA, one strand shown
T2 sequence: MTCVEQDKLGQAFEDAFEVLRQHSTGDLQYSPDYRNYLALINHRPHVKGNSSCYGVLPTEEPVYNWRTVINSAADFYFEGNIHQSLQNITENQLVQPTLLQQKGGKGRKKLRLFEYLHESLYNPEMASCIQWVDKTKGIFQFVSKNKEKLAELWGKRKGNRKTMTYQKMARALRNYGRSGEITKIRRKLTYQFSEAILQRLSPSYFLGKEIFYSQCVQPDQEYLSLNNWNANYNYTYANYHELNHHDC
Summary of the method: as §1

ELF4 = ELF4 (Homo sapiens, UniProt Q99607 1-663); settings: protein: recombinant; tags: N-terminal GST; dsDNA, one strand shown
Summary of the method: as §1

ELK4 = biological target: T3, ELK4 (Homo sapiens, UniProt P28324-2 1-405); settings: protein: recombinant; tags: N-terminal GST; dsDNA, one strand shown
T3 sequence: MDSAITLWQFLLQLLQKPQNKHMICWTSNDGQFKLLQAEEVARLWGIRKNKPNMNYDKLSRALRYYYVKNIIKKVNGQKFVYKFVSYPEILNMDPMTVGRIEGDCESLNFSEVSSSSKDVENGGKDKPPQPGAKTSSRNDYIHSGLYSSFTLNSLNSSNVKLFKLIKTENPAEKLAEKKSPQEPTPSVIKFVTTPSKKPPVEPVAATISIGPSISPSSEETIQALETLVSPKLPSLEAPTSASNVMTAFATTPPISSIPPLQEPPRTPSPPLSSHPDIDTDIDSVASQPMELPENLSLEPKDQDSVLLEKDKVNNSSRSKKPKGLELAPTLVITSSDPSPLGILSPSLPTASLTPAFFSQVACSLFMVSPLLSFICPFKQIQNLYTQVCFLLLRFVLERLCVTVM
Summary of the method: as §1

ETV2 = biological target: T4, ETV2 (Homo sapiens, UniProt O00321 1-342); settings: protein: recombinant; tags: N-terminal GST; dsDNA, one strand shown
T4 sequence: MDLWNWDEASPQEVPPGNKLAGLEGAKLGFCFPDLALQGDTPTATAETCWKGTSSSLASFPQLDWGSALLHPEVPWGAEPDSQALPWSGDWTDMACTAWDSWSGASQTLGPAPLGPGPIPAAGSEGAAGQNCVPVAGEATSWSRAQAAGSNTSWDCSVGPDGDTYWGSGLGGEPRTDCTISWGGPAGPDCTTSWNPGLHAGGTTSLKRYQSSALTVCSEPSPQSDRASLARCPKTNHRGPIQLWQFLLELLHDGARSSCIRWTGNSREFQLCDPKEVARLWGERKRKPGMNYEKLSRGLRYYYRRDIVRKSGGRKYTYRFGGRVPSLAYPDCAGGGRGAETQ
Summary of the method: as §1

ELF3 = biological target: T5, ELF3 (Homo sapiens, UniProt P78545 1-371); settings: protein: recombinant; tags: N-terminal GST; dsDNA, one strand shown
T5 sequence: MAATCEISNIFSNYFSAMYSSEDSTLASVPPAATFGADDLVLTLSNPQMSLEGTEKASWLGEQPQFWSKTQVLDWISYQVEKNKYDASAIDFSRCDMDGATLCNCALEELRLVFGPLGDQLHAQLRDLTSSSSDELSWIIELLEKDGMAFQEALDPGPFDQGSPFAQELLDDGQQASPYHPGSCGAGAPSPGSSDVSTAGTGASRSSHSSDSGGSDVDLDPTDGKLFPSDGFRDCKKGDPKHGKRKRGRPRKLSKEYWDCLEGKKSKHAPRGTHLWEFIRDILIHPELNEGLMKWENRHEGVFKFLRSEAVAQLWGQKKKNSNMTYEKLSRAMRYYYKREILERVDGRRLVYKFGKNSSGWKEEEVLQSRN
Summary of the method: as §1

CRX = CRX (Homo sapiens, UniProt O43186 1-299); settings: protein: recombinant; tags: N-terminal GST; dsDNA, one strand shown
Summary of the method: as §1

Chain of ETV5 (P41161 whole entry): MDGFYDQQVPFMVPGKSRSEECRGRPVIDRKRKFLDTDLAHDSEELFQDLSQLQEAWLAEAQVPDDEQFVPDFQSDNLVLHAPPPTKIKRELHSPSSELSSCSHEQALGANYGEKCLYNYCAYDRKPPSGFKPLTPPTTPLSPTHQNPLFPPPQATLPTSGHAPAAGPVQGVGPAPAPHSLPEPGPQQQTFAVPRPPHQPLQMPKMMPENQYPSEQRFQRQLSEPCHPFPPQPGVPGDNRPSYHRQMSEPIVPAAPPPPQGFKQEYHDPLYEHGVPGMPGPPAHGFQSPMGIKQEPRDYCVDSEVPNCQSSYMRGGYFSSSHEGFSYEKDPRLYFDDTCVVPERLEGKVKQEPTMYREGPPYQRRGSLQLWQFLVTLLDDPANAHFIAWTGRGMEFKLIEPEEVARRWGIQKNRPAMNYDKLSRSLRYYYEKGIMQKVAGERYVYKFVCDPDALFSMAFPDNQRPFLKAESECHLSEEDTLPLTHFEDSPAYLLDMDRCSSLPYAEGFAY
Chain of HSF1 (Q00613 whole entry): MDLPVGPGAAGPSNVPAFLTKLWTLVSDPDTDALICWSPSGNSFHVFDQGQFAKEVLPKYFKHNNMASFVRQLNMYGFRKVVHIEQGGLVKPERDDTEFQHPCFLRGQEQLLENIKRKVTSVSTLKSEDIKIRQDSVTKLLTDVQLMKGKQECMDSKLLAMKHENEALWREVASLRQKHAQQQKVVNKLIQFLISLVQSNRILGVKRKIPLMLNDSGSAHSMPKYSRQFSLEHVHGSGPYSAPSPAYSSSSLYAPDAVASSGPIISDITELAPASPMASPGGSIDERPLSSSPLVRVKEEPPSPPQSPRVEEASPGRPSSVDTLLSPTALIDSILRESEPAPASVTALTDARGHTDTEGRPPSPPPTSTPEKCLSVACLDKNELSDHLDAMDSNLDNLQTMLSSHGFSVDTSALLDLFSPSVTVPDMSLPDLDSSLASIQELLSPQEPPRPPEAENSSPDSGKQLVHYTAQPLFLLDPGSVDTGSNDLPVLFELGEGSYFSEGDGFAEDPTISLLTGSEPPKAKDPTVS
Chain of CRX (O43186 whole entry): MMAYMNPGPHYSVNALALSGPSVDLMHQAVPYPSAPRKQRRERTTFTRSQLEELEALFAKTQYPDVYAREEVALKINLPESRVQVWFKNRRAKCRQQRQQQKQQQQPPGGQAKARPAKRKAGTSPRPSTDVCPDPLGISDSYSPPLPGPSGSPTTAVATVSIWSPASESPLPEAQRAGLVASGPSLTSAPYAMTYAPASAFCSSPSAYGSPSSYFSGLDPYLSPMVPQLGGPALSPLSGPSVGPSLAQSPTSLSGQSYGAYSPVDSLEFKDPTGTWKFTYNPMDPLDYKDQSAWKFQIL
Chain of ELF4 (Q99607 whole entry): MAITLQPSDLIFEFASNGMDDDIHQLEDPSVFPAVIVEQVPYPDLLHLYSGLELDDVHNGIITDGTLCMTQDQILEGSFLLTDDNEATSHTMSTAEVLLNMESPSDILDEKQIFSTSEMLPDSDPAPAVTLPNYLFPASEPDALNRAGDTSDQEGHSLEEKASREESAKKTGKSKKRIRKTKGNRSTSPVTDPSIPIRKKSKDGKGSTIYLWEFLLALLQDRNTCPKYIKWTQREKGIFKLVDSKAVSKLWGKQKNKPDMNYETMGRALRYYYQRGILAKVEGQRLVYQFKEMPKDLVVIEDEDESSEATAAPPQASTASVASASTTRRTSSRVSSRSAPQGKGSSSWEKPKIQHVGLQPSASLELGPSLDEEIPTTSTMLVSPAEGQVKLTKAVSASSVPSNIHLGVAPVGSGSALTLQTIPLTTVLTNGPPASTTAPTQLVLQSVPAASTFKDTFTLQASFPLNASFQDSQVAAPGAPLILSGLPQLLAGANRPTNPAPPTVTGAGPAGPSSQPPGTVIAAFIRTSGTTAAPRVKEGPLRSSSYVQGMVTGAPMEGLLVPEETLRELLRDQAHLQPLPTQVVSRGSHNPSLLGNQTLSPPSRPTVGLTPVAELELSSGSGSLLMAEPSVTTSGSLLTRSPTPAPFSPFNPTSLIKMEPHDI

AAAATA was tested. Which binding signal (FEV) did it give?
The binding signal was 1.15 fold enrichment (6-mer frequency, TF over GST control).

What about the binding signal (ETV5) of the same sequence?
The binding signal was 1.17 fold enrichment (6-mer frequency, TF over GST control).

What about the binding signal (HSF1) of the same sequence?
Its binding signal is 1.34 fold enrichment (6-mer frequency, TF over GST control).

What about the binding signal (SPIC) of the same sequence?
The binding signal was 1.16 fold enrichment (6-mer frequency, TF over GST control).

And the binding signal (ELF4)?
The binding signal was 1.17 fold enrichment (6-mer frequency, TF over GST control).

And the binding signal (ELK4)?
Its binding signal is 1.19 fold enrichment (6-mer frequency, TF over GST control).

What about the binding signal (ETV2) of the same sequence?
The binding signal was 1.21 fold enrichment (6-mer frequency, TF over GST control).

What about the binding signal (ELF3) of the same sequence?
The binding signal was 1.06 fold enrichment (6-mer frequency, TF over GST control).

And the binding signal (CRX)?
Its binding signal is 1.35 fold enrichment (6-mer frequency, TF over GST control).

Reference: paper PMC7862700, “An all-to-all approach to the identification of sequence-specific readers for epigenetic DNA modifications on cytosine”
